Records with an inconclusive call do not appear. Calls of active or inactive are those of the source. Unless noted, calls come from the whole dose curve; as a rule, active = well fitted curve in the direction sought with a large enough effect in the repeat runs; inconclusive = weak or mixed curves; inactive = no such curve, though single readings can be large; an effect the other way counts as inactive or inconclusive.
Tests used:
[1] = molecular target: Retinoic acid receptor RXR-alpha (Homo sapiens) (UniProt P19793); assay: qHTS assay to identify small molecule agonists of the RXR signaling pathway (AID 1159527; calls by dose curve; note: nearly all actives have a fitted effect of over 35% in size)
Summary of the method: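 qHTS of the Tox21 10K library in GeneBLAzer RXR-alpha HEK 293T cells carrying a beta-lactamase reporter […]; 16 hr treatment, 9-cis retinoic acid as agonist control, FRET read-out.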

[2] = qHTS assay to identify small molecule agonists of the RXR signaling pathway - cell viability counter screen (AID 1159529); note: series mostly up to about 77 µM; nearly all actives have a fitted effect of over 50% in size
Summary of the method: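 Cell viability is measured by CellTiter-Glo luminescence, 30 min at room temperature, in wells already read for beta-lactamase. Engineered HEK 293T cells (RXR-alpha-UAS-bla) are dosed 16 hr at 37 C. Tetraoctyl ammonium bromide serves as positive control.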

[3] = qHTS assay to identify small molecule antagonists of the retinoid acid receptor (RAR) signaling pathway - cell viability counter screen (AID 1159551); note: nearly all actives have a fitted effect of over 35% in size
Summary of the method: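 C3RL4 cells were seeded overnight at 37 C, then treated with compounds plus 1 uM (final) retinol for 6 h at 37 C. Viability was read as ATP by CellTiter-Glo luminescence after 30 min at room temperature.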

[4] = qHTS assay to identify small molecule antagonists of the retinoic acid receptor (RAR) signaling pathway (AID 1159552; note: nearly all actives have a fitted effect of over 50% in size)
Summary of the method: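 Quantitative HTS in C3RL4 RARE-luciferase reporter cells. Compounds were added with 1 uM (final) retinol; luminescence was read after 6 hr.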

[5] = qHTS assay to identify small molecule agonists of the retinoic acid receptor (RAR) signaling pathway (AID 1159553)
Summary of the method: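 C3RL4 cells carrying a RARE luciferase reporter were plated overnight at 37 C, then exposed to compounds in DMSO for 6 hr at 37 C and 5% CO2. Luminescence was read 30 min after luciferase reagent addition at room temperature.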

[6] = qHTS assay to identify small molecule antagonists of the estrogen related receptor (ERR) signaling pathway - cell viability counter screen (AID 1224818);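 note: series mostly up to about 46 µM; viability measured after 17.5 h of compound exposure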
Summary of the method: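 ERR reporter cells plated 6 h at 37 C/5% CO2, then compounds in DMSO pin-transferred and incubated 17.5 h at 37 C. Viability read as CellTiter-Fluor fluorescence after 30 min at 37 C.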

[7] = qHTS assay to identify small molecule antagonists of the estrogen related receptor (ERR) signaling pathway (AID 1224819;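 note: luminescence from an ERR-driven luciferase reporter measured with One-Glo reagent; series mostly up to about 46 µM; nearly all actives have a fitted effect of over 50% in size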)
Summary of the method: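 ERR reporter cells were plated at 2,000 cells/well and left 6 h at 37 C/5% CO2 before pin-tool transfer of compounds in DMSO. After 18 h at 37 C, One-Glo was added and luminescence was read 30 min later at room temperature.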

[8] = qHTS assay to identify small molecule agonists of the estrogen related receptor (ERR) signaling pathway (AID 1224820)
Summary of the method: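 ERR reporter cells (NTP line) plated 2,000/well, incubated 6 h at 37 C/5% CO2, then pinned with compounds in DMSO and held 18 h at 37 C. One-Glo added; luminescence read after 30 min at room temperature.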

[9] = test system: estrogen-related receptor alpha (ERRalpha) with PGC-1alpha coactivator, human; assay: qHTS assay to identify small molecule antagonists of the estrogen related receptor signaling pathway with the pleiotropic PPARgamma coactivator (PGC) (AID 1224821; calls by dose curve;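 note: series mostly up to about 46 µM; lower luminescence signal means antagonism of PGC/ERR signalling; nearly all actives have a fitted effect of over 50% in size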)
Summary of the method: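 Cells engineered for PGC/ERR signalling (line from NTP) were plated 6 h at 37 C/5% CO2, then exposed to DMSO-dissolved compound for 18 h at 37 C. Luciferase activity was read by One-Glo luminescence after 30 min at room temperature.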

[10] = qHTS assay to identify small molecule antagonists of the estrogen related receptor signaling pathway with the pleiotropic PPARgamma coactivator (PGC) cell viability counter screen (AID 1224822; note: series mostly up to about 46 µM)
Summary of the method: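 PGC/ERR cells were seeded at 2,000 cells/well, rested 6 h at 37 C/5% CO2, then given compounds in DMSO by pin tool and incubated 17.5 h at 37 C. Viability came from CellTiter-Fluor fluorescence after 30 min.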

[11] = qHTS assay to identify small molecule agonists of the estrogen related receptor signaling pathway with the pleiotropic PPARgamma coactivator (PGC) (AID 1224823)
Summary of the method: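 PGC/ERR reporter cells were seeded, rested 6 h at 37 C/5% CO2, then exposed to compounds in DMSO by pin transfer for 18 h at 37 C. Luciferase activity was read as luminescence after One-Glo reagent and 30 min at room temperature.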

[12] = molecular target: Luciferin 4-monooxygenase (Photinus pyralis) (UniProt P08659); assay: qHTS assay to identify small molecule inhibitors of firefly luciferase (AID 1224835); note: series mostly up to about 120 µM; nearly all actives have a fitted effect of over 25% in size
Summary of the method: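 Quantitative HTS format; KM concentrations of both substrates. Purified P. pyralis FLuc activity quantified from luminescence images.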

[13] = qHTS assay to identify small molecule agonists of the constitutive androstane receptor (CAR) signaling pathway - cell viability counter screen (AID 1224836); note: series mostly up to about 92 µM; nearly all actives have a fitted effect of over 45% in size
Summary of the method: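 Counter screen multiplexed with the CAR reporter readout: HepG2 cells co-transfected with hCAR and the CYP2B6-2.2kb construct receive a 15-concentration compound series and 0.75 uM PK11195 (final), then CellTiter-Fluor fluorescence is read after 23 h.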

[14] = qHTS assay to identify small molecule antagonists of the constitutive androstane receptor (CAR) signaling pathway - cell viability counter screen (AID 1224837); note: series mostly up to about 92 µM; nearly all actives have a fitted effect of over 45% in size
Summary of the method: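 HepG2 cells stably expressing hCAR and a CYP2B6-2.2kb reporter were plated and pre-incubated 4 hr at 37 C/5% CO2, then given compounds at 15 concentrations plus 50 nM CITCO (final). After 23 hr, viability was read by CellTiter-Fluor fluorescence.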

[15] = molecular target: Nuclear receptor subfamily 1 group I member 3 (Homo sapiens) (UniProt Q14994); assay: qHTS assay to identify small molecule antagonists of the constitutive androstane receptor (CAR) signaling pathway (AID 1224838); note: nearly all actives have a fitted effect of over 40% in size
Summary of the method: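 HepG2 cells stably co-transfected with hCAR and a CYP2B6-2.2kb luciferase reporter were seeded 4 h before compound addition at 15 concentrations. Cells were stimulated with 50 nM CITCO (final) for 24 h at 37 C; luciferase luminescence was then read.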

[16] = qHTS assay to identify small molecule antagonists of the estrogen related receptor signaling pathway with the pleiotropic PPARgamma coactivator (PGC) from Tox21 10K library - cell viability counter screen (AID 1224840; active = well fitted cell-killing curve with a large enough effect in the repeat runs, not every such curve was filed as active; note: nearly all actives have a fitted effect of over 40% in size)
Summary of the method: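 PGC/ERR cells were seeded at 2,000 cells/well and left 6 hours at 37 C/5% CO2 before pin-tool addition of compounds in DMSO. After 17.5 hours at 37 C, CellTiter-Fluor was added and fluorescence read 30 minutes later.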

[17] = qHTS assay to identify small molecule antagonists of the estrogen related receptor signaling pathway with the pleiotropic PPARgamma coactivator (PGC) from Tox21 10K library (AID 1224841; call rule not given here)
Summary of the method: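 PGC/ERR reporter cells were seeded at 2,000 cells/well and held 6 hours at 37 C/5% CO2 before pin-tool addition of compounds in DMSO. After 18 hours at 37 C, One-Glo was added and luminescence read after 30 minutes at room temperature.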

[18] = qHTS assay to identify small molecule agonists of the estrogen related receptor signaling pathway with the pleiotropic PPARgamma coactivator (PGC) from Tox21 10K library (AID 1224842); note: nearly all actives have a fitted effect of over 15% in size
Summary of the method: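 PGC/ERR reporter cells (NTP line) were seeded 2,000 per well, rested 6 h at 37 C/5% CO2, then pin-dosed with compounds in DMSO for 18 h at 37 C; luciferase read by One-Glo luminescence after 30 min at room temperature.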

[19] = qHTS assay to identify small molecule antagonists of the estrogen related receptor (ERR) signaling pathway from Tox21 library - cell viability counter screen (AID 1224834); note: nearly all actives have a fitted effect of over 30% in size
Summary of the method: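 ERR reporter cells were plated 6 h before compound addition, then exposed to test compounds in DMSO for 17.5 h at 37 C. Viability was read as CellTiter-Fluor fluorescence after a 30-minute incubation at 37 C.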

[20] = molecular target: Nuclear receptor subfamily 1 group I member 3 (Homo sapiens) (UniProt Q14994); assay: qHTS assay to identify small molecule agonists of the constitutive androstane receptor (CAR) signaling pathway (AID 1224839); note: series mostly up to about 92 µM; nearly all actives have a fitted effect of over 15% in size
Summary of the method: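 A 15-concentration quantitative screen uses HepG2 cells co-transfected stably with human CAR and CYP2B6-2.2kb reporter. Treatment lasts 24 h with 0.75 uM PK11195 final present; ONE-Glo luminescence is the signal.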
% is set by controls: 0 for no effect and ±100 for the full control effect.

Nuclear receptor subfamily 1 group I member 3 (Homo sapiens), sequence (Q14994 whole entry, looked up): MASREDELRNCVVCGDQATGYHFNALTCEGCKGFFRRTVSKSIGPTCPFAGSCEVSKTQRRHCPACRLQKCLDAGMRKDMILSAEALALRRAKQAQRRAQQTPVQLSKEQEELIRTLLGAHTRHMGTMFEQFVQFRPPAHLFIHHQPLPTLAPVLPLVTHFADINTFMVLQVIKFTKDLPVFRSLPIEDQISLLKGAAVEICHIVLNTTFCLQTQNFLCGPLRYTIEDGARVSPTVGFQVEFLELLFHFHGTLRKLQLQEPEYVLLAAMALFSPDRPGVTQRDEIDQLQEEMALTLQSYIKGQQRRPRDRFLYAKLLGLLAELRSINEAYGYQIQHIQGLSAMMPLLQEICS
Retinoic acid receptor RXR-alpha (Homo sapiens), sequence (P19793 whole entry, looked up): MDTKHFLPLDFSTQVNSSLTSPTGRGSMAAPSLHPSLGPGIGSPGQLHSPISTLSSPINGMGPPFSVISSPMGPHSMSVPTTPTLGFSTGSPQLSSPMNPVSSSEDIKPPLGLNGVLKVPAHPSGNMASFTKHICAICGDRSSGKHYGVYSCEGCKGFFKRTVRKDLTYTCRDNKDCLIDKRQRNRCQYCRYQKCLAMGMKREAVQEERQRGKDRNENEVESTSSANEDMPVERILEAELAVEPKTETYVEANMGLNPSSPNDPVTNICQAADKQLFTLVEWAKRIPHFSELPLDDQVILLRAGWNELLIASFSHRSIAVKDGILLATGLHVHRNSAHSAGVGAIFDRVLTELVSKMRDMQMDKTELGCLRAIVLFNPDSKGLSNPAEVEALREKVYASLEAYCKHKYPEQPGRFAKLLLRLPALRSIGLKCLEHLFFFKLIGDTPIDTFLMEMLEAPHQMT
Luciferin 4-monooxygenase (Photinus pyralis), sequence (P08659 whole entry, looked up): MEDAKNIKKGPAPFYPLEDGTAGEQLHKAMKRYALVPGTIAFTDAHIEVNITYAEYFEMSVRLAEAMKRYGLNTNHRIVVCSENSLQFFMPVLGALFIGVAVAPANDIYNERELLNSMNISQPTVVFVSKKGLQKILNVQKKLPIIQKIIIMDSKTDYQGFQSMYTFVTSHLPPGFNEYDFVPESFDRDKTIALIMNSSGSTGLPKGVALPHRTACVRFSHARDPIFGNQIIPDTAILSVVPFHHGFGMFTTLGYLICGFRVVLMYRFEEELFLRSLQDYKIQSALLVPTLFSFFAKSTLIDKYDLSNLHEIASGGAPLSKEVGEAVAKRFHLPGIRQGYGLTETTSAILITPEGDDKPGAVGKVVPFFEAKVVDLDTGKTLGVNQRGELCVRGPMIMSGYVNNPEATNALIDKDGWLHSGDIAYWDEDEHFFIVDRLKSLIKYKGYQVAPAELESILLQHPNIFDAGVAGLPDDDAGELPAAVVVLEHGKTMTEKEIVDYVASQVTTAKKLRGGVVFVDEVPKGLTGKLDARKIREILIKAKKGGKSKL

CCn1ccnc1CC1COc2ccccc2O1 (configuration not stated)
inactive: Potency [1] | Potency [2] | outcome [3] | Potency [4] | Potency [5] | outcome [6] | outcome [7] | outcome [8] | outcome [9] | outcome [10] | outcome [11] | Potency [12] | Potency [13] | Potency [14] | Potency [15] | Potency [16] | Potency [17] | outcome [18]

CCCCCCCCCCCCCC=O
inactive: activation [1] 0.369% [at 6.98 µM] | activity change, negative = cytotoxicity [2] 1.55% [at 6.97 µM] | activity change, negative = cytotoxicity [3] 4.56% [at 8.39 µM] | activity, negative = inhibition [4] -4.55% [at 8.39 µM] | activation [5] 1.59% [at 8.36 µM] | viability change, negative = cytotoxic [19] 1.13% [at 8.39 µM] | activity change, negative = inhibition [12] 3.28% [at 10.5 µM] | viability change, negative = cytotoxic [13] -0.0726% [at 8.39 µM] | activity change, negative = cytotoxicity [14] 6.66% [at 8.39 µM] | activity, negative = inhibition [15] -13.4% [at 8.39 µM] | activation [20] -0.0217% [at 8.39 µM] | viability change, negative = cytotoxic [16] 5.18% [at 8.39 µM] | activity, negative = inhibition [17] 11.8% [at 8.39 µM] | activation [18] -0.504% [at 8.39 µM]

CC(=O)OCC(CCn1cnc2cnc(N)nc21)COC(C)=O
inactive: Potency [1] | Potency [2] | outcome [3] | Potency [4] | Potency [5] | outcome [6] | Potency [19] | Potency [12] | Potency [13] | Potency [14] | Potency [16]

Cn1cc(S(C)=O)c(=O)c2ccc(F)cc21 (configuration not stated)
inactive: Potency [1] | Potency [2] | outcome [3] | Potency [4] | Potency [5] | Potency [19] | Potency [12] | Potency [13] | Potency [14] | Potency [15] | Potency [20] | Potency [16] | Potency [17] | outcome [18]

COC(=O)NN
inactive: Potency [1] | Potency [2] | outcome [3] | Potency [4] | Potency [5] | Potency [19] | Potency [12] | Potency [13] | Potency [14] | Potency [15] | Potency [20] | Potency [16] | Potency [17] | outcome [18]

O=C(O)Cc1ccc(CCNS(=O)(=O)c2ccc(Cl)cc2)cc1
inactive: Potency [1] | Potency [2] | outcome [3] | Potency [4] | Potency [5] | Potency [19] | Potency [12] | Potency [13] | Potency [14] | Potency [15] | Potency [20] | Potency [16] | Potency [17] | outcome [18]

O=C1CCCCCCCCCCCN1
inactive: Potency [1] | Potency [2] | outcome [3] | Potency [4] | Potency [5] | Potency [19] | Potency [12] | Potency [13] | Potency [14]

O=c1cc(CO)occ1O
inactive: Potency [1] | Potency [2] | outcome [3] | Potency [4] | Potency [5] | Potency [19] | Potency [12] | Potency [13] | Potency [14] | Potency [15] | Potency [20] | Potency [16] | Potency [17] | outcome [18]

OC[C@]1(O)OC[C@@H](O)[C@H](O)[C@@H]1O
inactive: Potency [1] | Potency [2] | outcome [3] | Potency [4] | Potency [5] | Potency [19] | Potency [12] | Potency [13] | Potency [14] | Potency [15] | Potency [20] | Potency [16]

CCCCCCCCCCCC
inactive: Potency [1] | Potency [2] | outcome [3] | Potency [4] | Potency [5] | Potency [19] | Potency [12] | Potency [13] | Potency [14] | Potency [15] | Potency [20] | Potency [16] | Potency [17] | outcome [18]

CCCCNC(=O)NCCCC
inactive: Potency [1] | Potency [2] | outcome [3] | Potency [4] | Potency [5] | Potency [19] | Potency [12] | Potency [13] | Potency [14] | Potency [15] | Potency [20] | Potency [16] | Potency [17] | outcome [18]

C1OCOCO1
inactive: Potency [1] | Potency [2] | outcome [3] | Potency [4] | Potency [5] | Potency [19] | Potency [12] | Potency [13] | Potency [14] | Potency [15] | Potency [20] | Potency [16] | Potency [17] | outcome [18]

CC(C)=CCCC(C)CC(=O)O (configuration not stated)
inactive: Potency [1] | Potency [2] | outcome [3] | Potency [4] | Potency [5] | Potency [19] | Potency [12] | Potency [13] | Potency [14] | Potency [15] | Potency [20] | Potency [16] | Potency [17] | outcome [18]

COc1c(N2C[C@@H]3CCCN[C@@H]3C2)c(F)cc2c(=O)c(C(=O)O)cn(C3CC3)c12
inactive: Potency [1] | Potency [2] | outcome [3] | Potency [4] | Potency [5] | Potency [19] | Potency [12] | Potency [13] | Potency [14] | Potency [15] | Potency [20] | Potency [16] | Potency [17] | outcome [18]

OC1CCCCC1c1ccccc1 (configuration not stated)
inactive: Potency [1] | Potency [2] | outcome [3] | Potency [4] | Potency [5] | Potency [19] | Potency [12] | Potency [13] | Potency [14] | Potency [15] | Potency [20] | Potency [16] | Potency [17] | outcome [18]

c1ccc(CC2=NCCN2)cc1
inactive: Potency [1] | Potency [2] | outcome [3] | Potency [4] | Potency [5] | Potency [19] | Potency [12] | Potency [13] | Potency [14] | Potency [15] | Potency [20] | Potency [16] | Potency [17] | outcome [18]

CCN(CC)CCOCCOC(=O)C1(c2ccccc2)CCCC1
inactive: Potency [1] | Potency [2] | outcome [3] | Potency [4] | Potency [5] | outcome [6] | Potency [12] | Potency [13] | Potency [15] | Potency [16]

Nc1ccccc1S(=O)(=O)O
inactive: Potency [1] | Potency [2] | outcome [3] | Potency [4] | Potency [5] | Potency [19] | Potency [12] | Potency [13] | Potency [14] | Potency [15] | Potency [20] | Potency [16] | Potency [17] | outcome [18]

Source: PubChem BioAssay (Tox21)
